# Assay results: PubChem BioAssay (NCI)
# Where “and” joins values, the source holds several entries; their conditions need not be identical. Equal values may be shown once. Compounds without any hit were thinned out: in the full panel of roughly 83,000, 20% have a hit.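 Growth was measured after 48 h exposure to one concentration of compound in 96-well plates. Values under 10 count as active.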 Calls of active or inactive are those of the source.
# How the values were obtained:
# Assay in all cases: NCI-60 one-dose screen, 48 h (100 = growth as untreated, 0 = no growth, -100 = all killed)
# HCT-15 colon = system: HCT-15 colon
# HT29 colon = system: HT29 colon
# SNB-75 CNS = system: SNB-75 CNS
# SNB-19 CNS = system: SNB-19 CNS
# U251 CNS = settings: 10 µM unless noted
# PC-3 prostate = system: PC-3 prostate
# SK-MEL-5 melanoma = settings: 10 µM unless noted
# UACC-62 melanoma = system: UACC-62 melanoma
# LOX IMVI melanoma = settings: 10 µM unless noted
# SK-MEL-28 melanoma = system: SK-MEL-28 melanoma
# SK-MEL-2 melanoma = system: SK-MEL-2 melanoma
# EKVX NSCLC = settings: 10 µM unless noted
# SN12C renal = system: SN12C renal
# UO-31 renal = system: UO-31 renal
# TK-10 renal = system: TK-10 renal
# ACHN renal = system: ACHN renal
# CAKI-1 renal = system: CAKI-1 renal
# A498 renal = system: A498 renal
# MOLT-4 leukemia = system: MOLT-4 leukemia
# CCRF-CEM leukemia = settings: 10 µM unless noted
structure (smiles),measurement,setting,value
CCCCCCCCCCCCCCCC[N+](C)(CCO)Cc1cnc[nH]1 (stereo unspecified),growth,HCT-15 colon; 10 µM unless noted,23.5% (inactive)
same,growth,HT29 colon; 10 µM unless noted,-58.8% (active)
same,growth,SNB-75 CNS; 10 µM unless noted,-86.6% (active)
same,growth,SNB-19 CNS; 10 µM unless noted,-98.8% (active)
same,growth,U251 CNS,-86.5% (active)
same,growth,PC-3 prostate; 10 µM unless noted,-37.5% (active)
same,growth,SK-MEL-5 melanoma,-99.8% (active)
same,growth,UACC-62 melanoma; 10 µM unless noted,-76.4% (active)
same,growth,LOX IMVI melanoma,-79% (active)
same,growth,SK-MEL-28 melanoma; 10 µM unless noted,-43.2% (active)
same,growth,SK-MEL-2 melanoma; 10 µM unless noted,-78.5% (active)
same,growth,EKVX NSCLC,38.1% (inactive)
same,growth,SN12C renal; 10 µM unless noted,-4.78% (active)
same,growth,UO-31 renal; 10 µM unless noted,27.6% (inactive)
same,growth,TK-10 renal; 10 µM unless noted,-35.1% (active)
same,growth,ACHN renal; 10 µM unless noted,3.11% (active)
same,growth,CAKI-1 renal; 10 µM unless noted,40.9% (inactive)
same,growth,A498 renal; 10 µM unless noted,-5.4% (active)
same,growth,MOLT-4 leukemia; 10 µM unless noted,-77.2% (active)
C=CCOc1ccc(N=NC(C#N)C#N)cc1,growth,HCT-15 colon; 10 µM unless noted,56.9% (inactive)
same,growth,HT29 colon; 10 µM unless noted,72.7% (inactive)
same,growth,SNB-75 CNS; 10 µM unless noted,74.3% (inactive)
same,growth,SNB-19 CNS; 10 µM unless noted,94% (inactive)
same,growth,U251 CNS,84.6% (inactive)
same,growth,PC-3 prostate; 10 µM unless noted,70.4% (inactive)
same,growth,SK-MEL-5 melanoma,91.8% (inactive)
same,growth,UACC-62 melanoma; 10 µM unless noted,47.7% (inactive)
same,growth,LOX IMVI melanoma,26% (inactive)
same,growth,SK-MEL-28 melanoma; 10 µM unless noted,65.1% (inactive)
same,growth,SK-MEL-2 melanoma; 10 µM unless noted,87.3% (inactive)
same,growth,EKVX NSCLC,92.6% (inactive)
same,growth,SN12C renal; 10 µM unless noted,85.7% (inactive)
same,growth,UO-31 renal; 10 µM unless noted,41.4% (inactive)
same,growth,TK-10 renal; 10 µM unless noted,62.6% (inactive)
same,growth,ACHN renal; 10 µM unless noted,36% (inactive)
same,growth,CAKI-1 renal; 10 µM unless noted,25.6% (inactive)
same,growth,A498 renal; 10 µM unless noted,76% (inactive)
same,growth,CCRF-CEM leukemia,13.6% (inactive)
same,growth,MOLT-4 leukemia; 10 µM unless noted,19.5% (inactive)
O=C1N[C@H]2[C@H](CS[C@H]2CCCCC(=O)N(CCP(c2ccccc2)c2ccccc2)CCP(c2ccccc2)c2ccccc2)N1,growth,HCT-15 colon; 10 µM unless noted,78.6% (inactive)
same,growth,HT29 colon; 10 µM unless noted,59.3% (inactive)
same,growth,SNB-75 CNS; 10 µM unless noted,104% (inactive)
same,growth,SNB-19 CNS; 10 µM unless noted,75.7% (inactive)
same,growth,U251 CNS,50.8% (inactive)
same,growth,PC-3 prostate; 10 µM unless noted,71.7% (inactive)
same,growth,SK-MEL-5 melanoma,87.8% (inactive)
same,growth,UACC-62 melanoma; 10 µM unless noted,88.3% (inactive)
same,growth,LOX IMVI melanoma,76% (inactive)
same,growth,SK-MEL-28 melanoma; 10 µM unless noted,99.7% (inactive)
same,growth,SK-MEL-2 melanoma; 10 µM unless noted,81.3% (inactive)
same,growth,EKVX NSCLC,75.3% (inactive)
same,growth,SN12C renal; 10 µM unless noted,94.4% (inactive)
same,growth,UO-31 renal; 10 µM unless noted,77.3% (inactive)
same,growth,TK-10 renal; 10 µM unless noted,97.4% (inactive)
same,growth,ACHN renal; 10 µM unless noted,95.7% (inactive)
same,growth,A498 renal; 10 µM unless noted,94.2% (inactive)
same,growth,CCRF-CEM leukemia,62.7% (inactive)
same,growth,MOLT-4 leukemia; 10 µM unless noted,82.8% (inactive)
CN(C)C(=O)c1ccc(SC(=S)NCc2ccccc2)cc1,growth,HCT-15 colon; 10 µM,92.2% (inactive)
same,growth,HCT-15 colon; 100 µM,-35.1% (active)
same,growth,HT29 colon; 10 µM,107% (inactive)
same,growth,HT29 colon; 100 µM,-62% (active)
same,growth,SNB-75 CNS; 10 µM,110% (inactive)
same,growth,SNB-75 CNS; 100 µM,1.41% (active)
same,growth,SNB-19 CNS; 10 µM,109% (inactive)
same,growth,SNB-19 CNS; 100 µM,-0.973% (active)
same,growth,U251 CNS,16.7% [100 µM] (inactive)
same,growth,PC-3 prostate; 10 µM,97.1% (inactive)
same,growth,PC-3 prostate; 100 µM,17.6% (inactive)
same,growth,LOX IMVI melanoma,87.5% (inactive)
same,growth,SK-MEL-28 melanoma; 10 µM,106% (inactive)
same,growth,SK-MEL-28 melanoma; 100 µM,-34.8% (active)
same,growth,SK-MEL-2 melanoma; 10 µM,114% (inactive)
same,growth,SK-MEL-2 melanoma; 100 µM,4.25% (active)
same,growth,EKVX NSCLC,69.5% [100 µM] (inactive)
same,growth,SN12C renal; 10 µM,103% (inactive)
same,growth,SN12C renal; 100 µM,-15.4% (active)
same,growth,UO-31 renal; 10 µM,93.2% (inactive)
same,growth,UO-31 renal; 100 µM,-67.4% (active)
same,growth,TK-10 renal; 10 µM unless noted,-4.78% [100 µM] (active)
same,growth,ACHN renal; 10 µM,103% (inactive)
same,growth,ACHN renal; 100 µM,-56.9% (active)
same,growth,CAKI-1 renal; 10 µM,102% (inactive)
same,growth,CAKI-1 renal; 100 µM,11.2% (inactive)
same,growth,A498 renal; 10 µM,114% (inactive)
same,growth,A498 renal; 100 µM,96.1% (inactive)
same,growth,CCRF-CEM leukemia,0.435% [100 µM] (active)
same,growth,MOLT-4 leukemia; 10 µM,111% (inactive)
same,growth,MOLT-4 leukemia; 100 µM,3.1% (active)
CCC(=O)Sc1ccccc1C(=O)Nc1ccc(Cl)cc1,growth,HCT-15 colon; 10 µM unless noted,46% (inactive)
same,growth,HT29 colon; 10 µM unless noted,17% (inactive)
same,growth,SNB-75 CNS; 10 µM unless noted,76.7% (inactive)
same,growth,SNB-19 CNS; 10 µM unless noted,76.1% (inactive)
same,growth,U251 CNS,36.5% (inactive)
same,growth,PC-3 prostate; 10 µM unless noted,66.9% (inactive)
same,growth,SK-MEL-5 melanoma,25.2% (inactive)
same,growth,UACC-62 melanoma; 10 µM unless noted,54.1% (inactive)
same,growth,LOX IMVI melanoma,42.2% (inactive)
same,growth,SK-MEL-28 melanoma; 10 µM unless noted,49.8% (inactive)
same,growth,SK-MEL-2 melanoma; 10 µM unless noted,133% (inactive)
same,growth,EKVX NSCLC,29.5% (inactive)
same,growth,SN12C renal; 10 µM unless noted,49.5% (inactive)
same,growth,UO-31 renal; 10 µM unless noted,61.6% (inactive)
same,growth,TK-10 renal; 10 µM unless noted,69.4% (inactive)
same,growth,CAKI-1 renal; 10 µM unless noted,31.9% (inactive)
same,growth,A498 renal; 10 µM unless noted,36.8% (inactive)
same,growth,CCRF-CEM leukemia,27.1% (inactive)
same,growth,MOLT-4 leukemia; 10 µM unless noted,30.9% (inactive)
CC1OC(OC2C(OC3CCC4(C)C(CCC5(C)C4CC=C4C6CC(C)(C)CCC6(CO)C(O)CC45C)C3(C)C)OC(C(=O)O)C(OC3OC(COC4OC(CO)C(O)C(O)C4O)C(O)C(O)C3O)C2O)C(O)C(O)C1O (stereo unspecified),growth,HCT-15 colon; 10 µM unless noted,-47.8% (active)
same,growth,HT29 colon; 10 µM unless noted,-44.6% (active)
same,growth,SNB-75 CNS; 10 µM unless noted,-84.1% (active)
same,growth,SNB-19 CNS; 10 µM unless noted,-87.6% (active)
same,growth,U251 CNS,-80.4% (active)
same,growth,PC-3 prostate; 10 µM unless noted,-74.3% (active)
same,growth,SK-MEL-5 melanoma,-94.3% (active)
same,growth,UACC-62 melanoma; 10 µM unless noted,-69.7% (active)
same,growth,LOX IMVI melanoma,-69.9% (active)
same,growth,SK-MEL-28 melanoma; 10 µM unless noted,-79% (active)
same,growth,SK-MEL-2 melanoma; 10 µM unless noted,-75.3% (active)
same,growth,EKVX NSCLC,-74.8% (active)
same,growth,SN12C renal; 10 µM unless noted,-77.7% (active)
same,growth,UO-31 renal; 10 µM unless noted,-88.7% (active)
same,growth,TK-10 renal; 10 µM unless noted,-69.3% (active)
same,growth,ACHN renal; 10 µM unless noted,-100% (active)
same,growth,CAKI-1 renal; 10 µM unless noted,-95.3% (active)
same,growth,A498 renal; 10 µM unless noted,-88% (active)
same,growth,CCRF-CEM leukemia,-26.3% (active)
same,growth,MOLT-4 leukemia; 10 µM unless noted,-67% (active)
COc1cc(NS(C)(=O)=O)ccc1Nc1c2ccccc2nc2ccccc12,growth,HCT-15 colon; 10 µM unless noted,29.4% [2.5 µM] (inactive)
same,growth,HT29 colon; 10 µM unless noted,43.4% [2.5 µM] (inactive)
same,growth,SNB-75 CNS; 10 µM unless noted,27.9% [2.5 µM] (inactive)
same,growth,SNB-19 CNS; 2.5 µM,14.5% (inactive)
same,growth,SNB-19 CNS; 10 µM,-26% (active) and 28.9% (inactive) and 35.6% (inactive)
same,growth,U251 CNS,18.7% [2.5 µM] (inactive)
same,growth,PC-3 prostate; 10 µM unless noted,52.8% [2.5 µM] (inactive)
same,growth,SK-MEL-5 melanoma,3.48% [2.5 µM] (active)
same,growth,UACC-62 melanoma; 2.5 µM,29.1% (inactive)
same,growth,UACC-62 melanoma; 250 µM,-86.2% (active) and -100% (active)
same,growth,LOX IMVI melanoma,23.8% [2.5 µM] (inactive)
same,growth,SK-MEL-28 melanoma; 10 µM unless noted,52.5% (inactive) and 63.7% (inactive) and 53.8% (inactive)
same,growth,SK-MEL-2 melanoma; 10 µM unless noted,96.5% [2.5 µM] (inactive)
same,growth,EKVX NSCLC,58.8% [2.5 µM] (inactive)
same,growth,SN12C renal; 2.5 µM,17.7% (inactive)
same,growth,SN12C renal; 10 µM,10.6% (inactive) [middle of 4 runs]
same,growth,TK-10 renal; 2.5 µM,66.1% (inactive)
same,growth,TK-10 renal; 250 µM,-95.2% (active) and -100% (active)
same,growth,ACHN renal; 10 µM unless noted,2.39% [2.5 µM] (active)
same,growth,CAKI-1 renal; 10 µM unless noted,16.3% [2.5 µM] (inactive)
same,growth,A498 renal; 10 µM unless noted,-7.27% [2.5 µM] (active)
same,growth,CCRF-CEM leukemia,3.36% [2.5 µM] (active)
same,growth,MOLT-4 leukemia; 10 µM unless noted,1.03% [2.5 µM] (active)
